# Source: PubChem BioAssay (several laboratories)
# This is a sample that favours compounds with a hit; in the whole collection about 2.8% have one here.
# SENP8 block-1 = inhibitors of human SENP8 protease; inhibition, % at 10 µM; AID 2540; purified SENP8, Z-RLRGG-aminoluciferin cleavage, luminescence; 330,000 tested, 1.2% active; in the data active means inhibition above about 50%
# Target sequence (Q96LD8 whole entry, looked up): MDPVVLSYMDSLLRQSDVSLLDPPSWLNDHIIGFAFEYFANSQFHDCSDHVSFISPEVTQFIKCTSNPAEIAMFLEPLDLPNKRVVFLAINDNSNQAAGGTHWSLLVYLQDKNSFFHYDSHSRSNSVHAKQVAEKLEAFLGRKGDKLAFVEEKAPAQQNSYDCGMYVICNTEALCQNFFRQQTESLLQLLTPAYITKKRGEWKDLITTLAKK
# SENP7 inh = SENP7 protease inhibition | 330,000 tested, 1.5% active | Q9BQF6 | recombinant SENP7, Z-RLRGG-aminoluciferin luminescence, 40 min | inhibition, % at 5 µM;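 active means inhibition above about 50% at the single test dose, limit read from the data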
# Target sequence (Q9BQF6 706-1050 limits assumed): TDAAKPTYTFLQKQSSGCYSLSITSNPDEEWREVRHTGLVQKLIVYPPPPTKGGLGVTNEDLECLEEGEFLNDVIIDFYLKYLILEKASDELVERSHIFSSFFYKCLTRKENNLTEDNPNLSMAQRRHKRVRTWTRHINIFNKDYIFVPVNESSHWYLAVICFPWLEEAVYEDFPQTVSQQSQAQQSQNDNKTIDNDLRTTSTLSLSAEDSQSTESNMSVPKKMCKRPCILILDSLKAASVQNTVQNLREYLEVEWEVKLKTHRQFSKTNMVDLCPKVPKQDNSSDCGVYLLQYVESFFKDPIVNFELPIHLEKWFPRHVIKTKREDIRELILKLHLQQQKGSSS
# HSP90 refold inh = blocks HSP90-mediated luciferase refolding in reticulocyte lysate; Rabbit reticulocyte lysate, luciferase refolding luminescence, 3 h; inhibition, % at 5.6 µM; 290,000 tested, 0.91% active;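 active means inhibition above the screen-wide mean plus 3 SD, computed separately per campaign, cut at about 16% in these data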;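 further: inhibitors lower the luminescence because luciferase stays unfolded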
# SENP6 block = blocks the human protease SENP6 | Q9GZR1 | Recombinant SENP6 catalytic domain, aminoluciferin luminescence | inhibition, % at 10 µM | 330,000 tested, 1.8% active;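 active means inhibition above about 50% at the single tested dose, limit read from the data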
# SENP8 block-2 = inhibitors of human SENP8 protease. 360,000 tested, 0.64% active. Q96LD8. inhibition, % at 20 µM. recombinant SENP8, Nedd8 substrate fluorescence; in the data active means inhibition mostly above about 40%, no sharp cut-off; inactive means mostly below about 27%
# SENP8 conf = SENP8 (human) inhibition, single concentration confirmation; shares compounds with SENP8 block-2; purified SENP8, Nedd8-AMC/pro-Nedd8 cleavage fluorescence, 30 min; inhibition, % at 25 µM; 1,400 tested, 15% active; AID 624319; in the data active means inhibition mostly above about 39%, no sharp cut-off; inactive means mostly below about 34%
# Numbers stand for hits; i = inactive; nt = no result given.
SMILES,SENP8 block-1,SENP7 inh,HSP90 refold inh,SENP6 block,SENP8 block-2,SENP8 conf
COc1cccc(C=Nc2cc(C(C)C)c(O)cc2C)c1O,nt,nt,nt,nt,70,i
C#CCOc1ccc(Cl)cc1/C=N/O,i,i,i,i,i,nt
O=C(Nc1cccc(Cl)c1)c1ccc(NCC2CCCO2)c([N+](=O)[O-])c1 (stereo not given),i,i,i,i,44,i
Cc1ccoc1C(=O)Nc1ccc(CC(=O)O)cc1,i,i,i,i,i,nt
O=C(CSc1nnc(CNc2cccc(Cl)c2)o1)OC1CCCCC1,i,i,i,i,i,nt
COc1ccc(NC(=O)c2cccc(NC(=O)c3ccccc3)c2)cc1,i,i,i,i,i,nt
O=C(Cc1ncc(C(F)(F)F)cc1Cl)NC1CC1,i,i,i,i,i,nt
COc1ccc(CCC(C)NC2CCCCCCC2)cc1 (stereo not given),i,i,i,i,49,i
CC(C)[C@H](NC(=O)N1CC(=O)Nc2ccccc21)C(=O)N[C@H](Cc1c[nH]c2ccccc12)C(=O)O,i,i,i,i,44,i
COc1ccc(NC(=O)[C@@H]2[C@@H]3C(=O)N(C4CCCCC4)C(=O)[C@@H]3C3c4ccccc4C=CN32)cc1 (stereo not given in full),i,i,i,i,64,38
COc1ccc(-c2nc3ccc(C)cn3c2NCc2ccc3c(c2)OCO3)cc1,i,i,i,i,i,nt
CCCC(=O)N1CCN(c2ccc(NC(=O)c3ccc(N4CCCC4)c([N+](=O)[O-])c3)cc2Cl)CC1,i,i,nt,i,45,i
CCOc1ccc(N/C=C/C(=O)c2ccc(C)cc2)c([N+](=O)[O-])c1,i,i,i,i,43,i
O=C(O)C=C(Br)Br,i,i,i,i,46,i
FCCCOc1ccc(-c2ccnc3ncnn23)cc1,i,i,i,i,i,nt
CC(C)C(=O)Nc1ccccc1C(=O)N/N=C/c1ccc([N+](=O)[O-])cc1,i,i,i,i,i,nt
Cn1c(=O)c2c(nc(Br)n2C)n(C)c1=O,i,i,i,i,41,i
CC(=O)Oc1ccc(NC(=O)Cc2ccccc2)cc1,i,i,i,i,i,nt
O=C(NCc1ccccn1)C1CCN(S(=O)(=O)N2CCC3(CC2)OCCO3)CC1,i,i,i,i,i,nt
COc1ccc(OCC(=O)OCC(=O)NC2CCCCC2C)cc1 (stereo not given),i,i,nt,i,46,i
Cc1cccc(NC(=O)Cc2ccc(F)cc2)c1,i,i,i,i,42,i
COC(=O)C(N)CCCCN (stereo not given),i,i,nt,i,43,i
N/C(=N\OC(=O)c1cccc(Br)c1)c1ccc(Br)cc1,i,i,i,i,i,nt
CC(C)c1[nH]nc2c1C(C(C)C)C(C#N)=C(N)O2 (stereo not given),i,i,i,i,40,i
Cc1nn(CC(=O)Nc2ccc(Cl)cn2)c(C)c1[N+](=O)[O-],i,i,i,i,i,nt
SMILES,SENP8 block-1,SENP7 inh,HSP90 refold inh,SENP6 block,SENP8 block-2,SENP8 conf
Cc1cccc(C(=O)NC2CCCCCCC2)c1,i,i,i,i,i,nt
O=[N+]([O-])c1ccc(N=Nc2c(Cl)cc(O)cc2Cl)cc1,nt,nt,i,nt,i,nt
CC[C@H](C)[C@@H]1NC(=O)c2cc([N+](=O)[O-])cc(I)c2SC[C@@H](C(N)=O)NC(=O)[C@H](CCCCN)NC1=O,i,i,i,i,nt,nt
Cc1ccc(/C=C/C(=O)c2ccc(O)cc2)cc1,63,59,i,86,42,i
O=C(Cc1cc(=O)[nH][nH]1)N/N=C/C=C/c1ccccc1,i,i,i,i,44,i
COc1ccc(CCNc2ncnc3c2oc2ccccc23)cc1OC,i,i,i,i,i,nt
Nc1cc([N+](=O)[O-])cc2oc(-c3ccccc3)cc12,i,i,i,i,36,i
CN(Cc1cn(-c2ccccc2)nc1-c1ccc(Cl)cc1)C(=O)CCC(=O)O,i,i,i,i,40,i
CCOC(=O)Cn1c2ccc(OC)cc2c2nc3ccccc3nc21,i,i,i,i,58,i
COc1ccc2oc(C(=O)N3CCN(C(c4ccccc4)c4ccccc4)CC3)c(C)c2c1,i,i,nt,i,i,nt
CN1CCC2(CC1)N=C(c1ccc(F)cc1)C(=S)N2C(=O)c1ccc(C(C)(C)C)cc1,i,i,i,i,53,i
CN1CCN(C2=C(Cl)C(=O)N(C3CCCCC3)C2=O)CC1,i,i,i,i,41,i
CCN(CC)c1ccc(N=Cc2ccc(N(CC)CC)cc2O)cc1,i,i,i,i,58,i
O=[N+]([O-])c1cc(-n2cccc2)ccc1N1CCOCC1,i,i,i,i,42,i
CCN(CC)c1ccc(C(=O)OCC(=O)N2CCCC2)cc1,i,i,i,i,i,nt
Cc1cc(C)n(-c2cc(N3CCN(C(=O)c4ccccc4C)CC3)ccc2[N+](=O)[O-])n1,i,i,i,i,53,i
CCN(CC)CC(=O)Nc1nc(-c2ccc(Cl)cc2)cs1,i,i,i,i,i,nt
Cc1ccc(OCCCC(=O)N(C)CC(=O)Nc2ccccc2Br)cc1,i,i,nt,i,37,i
O=C1NC[C@H](CCCCN2CCN(CCc3ccccc3)C(=O)C2=O)N(CCc2ccc(O)cc2)C1=O,nt,nt,nt,nt,i,nt
S=C(NCc1ccccc1)Nc1cccc2ccccc12,i,i,i,i,i,nt
CCn1cc(CCC(=O)NCCN2CCOCC2)c2ccccc21,i,i,i,i,i,nt
O=C(COC(=O)CNC(=O)c1ccc(Cl)cc1)Nc1ncc(C(F)(F)F)cc1Cl,i,i,i,i,i,nt
CNC(=S)N/N=C/c1ccc(-c2ccc(Cl)c([N+](=O)[O-])c2)o1,i,i,i,i,33,i
CCN1CCN(c2ccc(NC(=O)c3ccc([N+](=O)[O-])o3)cc2Cl)CC1,nt,nt,i,nt,52,i
O=c1[nH]nc(-c2ccccc2)cc1-c1ccccc1,i,i,nt,i,i,nt
SMILES,SENP8 block-1,SENP7 inh,HSP90 refold inh,SENP6 block,SENP8 block-2,SENP8 conf
COCCNC(=O)c1onc(CSc2cccc(Cl)c2)c1C(=O)O,i,i,i,i,i,nt
O=c1oc2ccccc2nc1/C=C(O)/C=C/c1ccc(F)cc1,i,i,i,i,47,i
CC(Sc1ccsc1[N+](=O)[O-])C(=O)NCCc1ccc(Cl)cc1 (stereo not given),i,i,i,i,42,i
O=C(O)CCc1ccc(-c2ccc(Br)cc2)n1NC(=O)c1ccc([N+](=O)[O-])cc1,i,i,i,i,44,i
O=C(NCCCN1CCN(c2ccccc2F)CC1)Nc1ccccc1[N+](=O)[O-],i,i,i,i,44,i
CC1=C(SCCC#N)S/C(=C2\SC(C)=C(SCCC#N)S2)S1,i,i,i,i,46,69
CC(C)[C@H](NC(=O)N1c2ccccc2NC(=O)[C@@H]1C(C)C)C(=O)N[C@@H](Cc1ccccc1)C(=O)O,i,i,i,i,54,i
N#C/C(=C(/O)CSc1ccccn1)c1nc2ccccc2s1,i,i,i,i,i,nt
CC(=O)Nc1ccc(NC(=O)COc2ccc3c(c2)CCC3)cc1,i,i,i,i,i,nt
